This is part of a sample that, as a whole, favours compounds with a hit. Of some 83,000 tested, about 20% had one in any assay.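 Single-dose data. Exposure time 48 hours. Values below 10 considered active.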 Unmarked numbers belong to inactive results. The source made the active and inactive calls.

In the assay the test system is BT-549 breast. The assay is described as follows: NCI-60 one-dose screen, 48 h (100 = growth as untreated, 0 = no growth, -100 = all killed). The settings on record: 10 µM unless noted. The protocol:
Growth inhibition of the BT-549 human tumor cell line is measured as a screen for anti-cancer activity. Cells are grown in 96 well plates and exposed to the test compound for 48 hours. Compounds are tested at a single concentration, which is 10^-5 M for most compounds. The reported endpoint is percent growth (GI% or GIPRCNT), where numbers from 0 - 100% represent growth inhibition, and numbers from -100% - 0 represent cell death. For example, a value of 40 represents 60% growth inhibition. A value of 0 means no net growth occurred over the course of the experiment. A value of -40 indicates 40% of cells at the beginning of the experiment died by the end of the experiment. A value of -100 means all cells are dead at the end of the experiment.
NCI-60 Human Tumor Cell Lines Screen was performed using the standard one-dose NCI protocol, which is described in more detail at https://dtp.cancer.gov/discovery_development/nci-60/default.htm.
Compounds with GIPRCNT values below 10 were considered active. Activity score was based on GIPRCNT using the following formula: […]
Score is 0 for GIPRCNT values of 100 or above, 50 for GIPRCNT values of 0, and 100 for GIPRCNT values of -100.
Turning to `Clc1ccccc1CNc1c2ccccc2nc2ccccc12`, the growth is 38.1%.

Turning to `COc1cc(C2CC(=O)Nc3c2cnn3C)cc(OC)c1OC` (stereo not given), the growth is 99.4%.

Consider `Cc1[nH]c2ccccc2c1C1=CC(=O)C=CC1=O`, for which the growth was 96.9%.

For the compound `CCCCCCCOc1cccc(/C=C2\N=C3SCCCN3C2=O)c1`, the growth is 100%.

Consider `CC(C)(C)OC(=O)N1CCCN(CCNc2nccc(-c3c(-c4cccc(O)c4)nc4sccn34)n2)S1(=O)=O`, for which the growth is 136%.

As to `CC(C)(C)c1cc(C[P+](c2ccccc2)(c2ccccc2)c2ccccc2)cc(C(C)(C)C)c1O`, the growth is -0.875% (active).

As for `Fc1ccc(-c2cnc3nonc3n2)c(F)c1`, the growth was 91.6%.

Consider `O=C1C(Cl)=C(Nc2cccc3ccccc23)C(=O)c2ccccc21`, for which the growth was 73.4%.

In the case of `O=C1c2cccc3cccc(c23)C(=O)N1CCCCCCCCCCN1C(=O)c2cccc3cccc(c23)C1=O`, the growth is 114%.

For the compound `CS(=O)(=O)c1ccc(Cl)c([N+](=O)[O-])c1`, the growth is 111%.

As for `O=C(Nc1ccc(Cl)cc1)c1cc(-c2ccc(Cl)cc2)c2sc(=O)[nH]c2n1`, the growth was 1.28% (active).

Regarding `Nc1c(C(=O)Nc2cccc(Cl)c2)sc2nc3c(cc12)C(=O)CCC3`, the growth was 66.4%.

With `NC(=O)N/N=C\c1ccc([N+](=O)[O-])o1`, the growth was 106%.

For the compound `COc1cc(C2CC(c3ccccc3)=NN2C=O)ccc1Oc1ccnc2cc(Cl)ccc12` (stereo not given), the growth is 46%.

Turning to `C=C1C(=O)O[C@H]2[C@H]1CC/C(COC(=O)NCc1cn(C)c3ccccc13)=C\CC[C@@]1(C)O[C@@H]21`, the growth is -54.3% (active).

Consider `Cc1ccsc1C(=O)CC(=O)C(F)(F)C(F)(F)C(F)(F)F`, for which the growth was 125%.

Take `COc1ccc2c(c1)C1=NN(C(=O)CO)[C@H](c3ccc(OC(F)(F)F)cc3)[C@@H]1CC2`: the growth was 127%.

Turning to `COc1ccc(-c2cc(-c3cc4ccccc4oc3=O)n(-c3ccccc3)n2)cc1`, the growth was 75.1%.

As to `CN1C(=O)C(C2=NNC(c3ccccc3C(=O)O)C2)C(=O)N(C)C1=O` (stereo not given), the growth is 104%.

Take `CCN(CC)Cc1cc(Nc2ccnc3ccc(OC)cc23)ccc1O`: the growth is 55.2%.

Turning to `CCC(=O)OCc1ccc(OC)cc1`, the growth was 104%.

In the case of `O=c1c2cc(Cl)ccc2oc2ccc(OCCCCCN3CCCCCC3)cc12`, the growth was 79%.

Take `CN(C)CCCn1c(=O)c2cc([N+](=O)[O-])ccc2c2cnc3[nH]ccc3c21`: the growth is 68.7%.

On to `O=C1/C(=C/c2cc(F)cc(F)c2)Cc2cc(F)cc(F)c21`, for which the growth was 96.5%.

As for `CC(=O)c1ccc(N2C(=O)c3ccc(Oc4ccccc4)cc3C2=O)cc1`, the growth was 98.8%.

As for `CSC1=N/C(=C\c2cccc(OCc3ccc(Cl)cc3)c2)C(=O)N1`, the growth is 88.1%.

For the compound `O=C(c1ccccc1)C(CCc1ccccn1)CCc1ccccn1`, the growth was 106%.

As for `C=C1C(=O)O[C@H]2[C@H]1CC/C(COC(=O)N[C@@H](Cc1c[nH]c3ccccc13)C(=O)OC)=C\CC[C@@]1(C)O[C@@H]21`, the growth is 45.3%.

On to `Cc1ccc(Nc2cccc3ccccc23)cc1`, for which the growth was 103%.

For the compound `CCOC(=O)c1ccc(NC(=O)CSC(N)=O)cc1`, the growth was 93.8%.

Turning to `CC(C)=CC[C@@H]1CC2(CC=C(C)C)C(=O)C(OC3(C(=O)c4ccccc4)C(=O)C4(CC=C(C)C)C[C@@H](CC=C(C)C)C(C)(C)C(CC=C(C)C)(C4=O)C3=O)(C(=O)c3ccccc3)C(=O)C(CC=C(C)C)(C2=O)C1(C)C` (stereo not given in full), the growth was -2.41% (active).

Regarding `COc1ccccc1/C=C/C(=O)CCC(=O)O`, the growth is 113%.

Turning to `C[C@@H]1CC2C3CCC4=CC(=O)C=C[C@]4(C)[C@@]3(Cl)[C@@H](O)C[C@]2(C)[C@@]1(OC(=O)c1ccco1)C(=O)CCl` (stereo not given in full), the growth is 27.9%.

For the compound `COc1cccc(C2C(C#N)=C(N)Oc3cc4c(cc32)OCO4)c1` (stereo not given), the growth is 24%.

Turning to `Cn1cnc([N+](=O)[O-])c1S(=O)(=O)Oc1ccccc1`, the growth is 100%.

Take `Clc1cccc(CNc2c3ccccc3nc3ccccc23)c1`: the growth was 59.1%.

On to `CCCCCCCCCCCCCCCC1=NC(C)(C)CN1C(C)C`, for which the growth is 71.3%.

For the compound `COc1ccc(-n2nc(C(=O)Nc3ccc(F)cc3)nc2-c2cc(OC)c(OC)c(OC)c2)cc1`, the growth is 73%.

On to `CS(=O)(=O)c1ccc(C(=O)N/N=C/c2cccc3ccccc23)cc1`, for which the growth is 87.6%.

On to `CCN1C(=O)C(C)C=C(C)C=C1C` (stereo not given), for which the growth is 124%.

(Values after PubChem BioAssay (NCI).)
